Results reported in PubChem BioAssay (NCI).
The panel holds about 83,000 compounds, 20% with a hit somewhere; the sample as a whole holds those more often.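 The test compound was applied at a single concentration to cells in 96-well plates for 48 hours, and percent growth was recorded.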 Values without a mark were called inactive. Activity calls are given as the source filed them. How the source made its calls: active means growth percent below 10; inactive means the rest.

Legend:
Assay in all cases: NCI-60 one-dose screen, 48 h (100 = growth as untreated, 0 = no growth, -100 = all killed)
Settings in all cases: 10 µM unless noted
NCI-H23 lung = tested on: NCI-H23 lung
NCI-H226 lung = tested on: NCI-H226 lung
NCI-H322M lung = tested on: NCI-H322M lung
HOP-62 NSCLC = tested on: HOP-62 NSCLC
NCI-H460 lung = tested on: NCI-H460 lung
HOP-92 NSCLC = tested on: HOP-92 NSCLC
NCI-H522 lung = tested on: NCI-H522 lung
786-0 renal = tested on: 786-0 renal
COLO 205 colon = tested on: COLO 205 colon
DU-145 prostate = tested on: DU-145 prostate
K-562 leukemia = tested on: K-562 leukemia
MALME-3M melanoma = tested on: MALME-3M melanoma
MDA-MB-231 breast = tested on: MDA-MB-231 breast
RXF 393 renal = tested on: RXF 393 renal
SF-268 CNS = tested on: SF-268 CNS
SF-295 CNS = tested on: SF-295 CNS
SF-539 CNS = tested on: SF-539 CNS
UACC-257 melanoma = tested on: UACC-257 melanoma
M14 melanoma = tested on: M14 melanoma
A549/ATCC NSCLC = tested on: A549/ATCC NSCLC

| SMILES | growth (NCI-H23 lung) | growth (NCI-H226 lung) | growth (NCI-H322M lung) | growth (HOP-62 NSCLC) | growth (NCI-H460 lung) | growth (HOP-92 NSCLC) | growth (NCI-H522 lung) | growth (786-0 renal) | growth (COLO 205 colon) | growth (DU-145 prostate) | growth (K-562 leukemia) | growth (MALME-3M melanoma) | growth (MDA-MB-231 breast) | growth (RXF 393 renal) | growth (SF-268 CNS) | growth (SF-295 CNS) | growth (SF-539 CNS) | growth (UACC-257 melanoma) | growth (M14 melanoma) | growth (A549/ATCC NSCLC) |
| --- | --- | --- | --- | --- | --- | --- | --- | --- | --- | --- | --- | --- | --- | --- | --- | --- | --- | --- | --- | --- |
| Nc1cc(NN=C(c2ccc(O)cc2)c2ccc(O)cc2)c([N+](=O)[O-])cc1[N+](=O)[O-] | -58.3% (active) | 61.8% | 110% | -10.2% (active) | -60.1% (active) | 60.5% | -82% (active) | -93.9% (active) | -52.8% (active) | 91.3% | 78.4% | 105% | 54.4% | -69.9% (active) | 81.8% | 75.8% | -55.3% (active) | -60.6% (active) | -52.9% (active) | – |
| C[C@@H](NC(=O)[C@@H](CC(=O)N1CCC(N2CCCCC2)CC1)N1C(=O)[C@@H](N2C(=O)OC[C@@H]2c2ccccc2)[C@H]1/C=C/c1cccc(Cl)c1)c1ccccc1 | 87.8% | 89.8% | 82.1% | 87.6% | 13.3% | 58.3% | 64.2% | 65% | -54.6% (active) | 88.1% | -8.32% (active) | -33.7% (active) | 33.2% | 60.5% | 67.9% | 82% | 75.7% | 57.2% | -46.6% (active) | – |
| CC1Cc2ccc(OCCN(C)C)cc2C1=O (centres undefined) | 103% | 99% | 97.8% | 96.4% | 105% | 82.1% | 106% | 101% | 105% | 107% | 100% | 108% | 112% | 110% | 103% | 99.6% | 99.5% | 80% | 99.4% | 88.9% |
| O=C(N/N=C\c1cc(Cl)ccc1O)N/N=C/c1cc(Cl)ccc1O | 45.7% | 73% | 74.7% | 54% | 16.1% | 21% | 14% | 78% | 46.3% | 87.4% | 18.4% | 74.1% | 48.3% | 85% | 57.9% | 25.5% | 39.3% | 65.5% | 50.4% | 26.2% |
| CC1=CC[C@@H]2C(C)(C)[C@@H](O)CC[C@@]2(C)[C@@H]1COc1ccc2ccc(=O)oc2c1 | 74.7% | 38.2% | 91.1% | 67.2% | 88.6% | 51.3% | 25.9% | 92.9% | 55.3% | 68.9% | 36% | 72.3% | 78.7% | 65% | 66.1% | 46.5% | 85.6% | 102% | 76.9% | 43% |
| C[C@H]1[C@H](C)CC[C@]2(COC(=O)CCC(=O)O)CC[C@]3(C)C(=CC[C@@H]4[C@@]5(C)CCCNC(C)(C)[C@@H]5CC[C@]43C)[C@H]12 | 62.8% [100 µM] | 76.3% [100 µM] | 86.8% [100 µM] | 49.1% [100 µM] | 66.8% [100 µM] | -7.31% [100 µM] (active) | 53.5% [100 µM] | 55.6% [100 µM] | 69.1% [100 µM] | 79.8% [100 µM] | 48.9% [100 µM] | 77.1% [100 µM] | 45.1% [100 µM] | 53% [100 µM] | 62.5% [100 µM] | 59.1% [100 µM] | 50.9% [100 µM] | 78.5% [100 µM] | 92% [100 µM] | 70.9% [100 µM] |
| COc1ccc(/C=C(/C(=O)c2ccc(Cl)cc2)C(=O)C(F)(F)F)cc1 | 91.4% | 99.9% | 77.7% | 91.9% | 109% | 101% | 74.8% | 99.1% | 110% | 99.2% | 92.1% | 107% | 110% | 104% | 96.8% | 96.2% | 108% | 99.3% | 120% | – |
| N#CCCc1c[nH]c2ccccc12 | 105% | 90.3% | 94.1% | 82% | 97.7% | 75.5% | 94.6% | 104% | 99.5% | 107% | 85.4% | 98.9% | 97.1% | 107% | 91% | 98.3% | 95.9% | 90.9% | 94.7% | 89% |
| Cc1ccc(Oc2c(/C=N/NC(=O)Cn3c(=O)sc4ccccc43)c(C)nn2-c2ccccc2)cc1 | 50.6% | 62% | 67.3% | 71.5% | 52% | 46.1% | 46.7% | 80.9% | 42.4% | 78.1% | 27.2% | 66.5% | 72.2% | 72.9% | 53.3% | 42.1% | 75.2% | 73.2% | 59.2% | – |
| CC(C)C1=NOC(=O)C1=Cc1cn(-c2ccccc2)nc1-c1ccccc1 | 98% | 95.2% | 91% | 99.8% | 85.2% | 85.2% | 68.7% | 72.9% | 110% | 80.8% | 42.2% | 90.5% | 97.4% | 70.3% | 93.9% | 98.1% | 91.3% | 94.1% | – | – |
| O=C(CCCCCCSc1nc(-c2ccc(Cl)cc2)cc(-c2ccc(Cl)cc2)n1)NO | 24.2% | 26.7% | 38.4% | 15.9% | 14.9% | 44.8% | 17.1% | 30.8% | 48.4% | 22.4% | 24.4% | 15% | 61.1% | 2.65% (active) | 30.4% | 52.6% | 28.4% | 31.5% | 31.7% | 7.16% (active) |
| CC(=O)CC(=O)SC1=NCCS1 | 108% | 112% | 113% | 123% | 106% | 101% | 95.8% | 109% | 109% | 121% | 104% | 140% | 112% | 122% | 102% | 109% | 102% | 98.8% | 113% | – |
| CC1=C/C(=C(\c2cc(C)c(O)c(C(=O)O)c2)c2c(Cl)cccc2Cl)C=C(C(=O)O)C1=O | 98.8% | 96.7% | 97.7% | 97% | 104% | 92.9% | 97.8% | 102% | 110% | 118% | 114% | 88.3% | 99.9% | 120% | 104% | 100% | 100% | 106% | – | – |
| COc1ccc(C2CC(c3cc(OC)c(OC)c(OC)c3)=NN2C(C)=O)cc1OCC(=O)Nc1nc2ccc(C(F)(F)F)cc2s1 (centres undefined) | 67.3% | 40.2% | 79.6% | 57.1% | 67.6% | -3.98% (active) | 66.6% | 60.1% | 85% | 48.5% | 83.8% | 68.7% | 44.8% | 33.5% | 71.3% | 61.4% | -32.9% (active) | 67.1% | 68% | – |
| CC1=CCc2ccccc21 | 97.6% | 95.3% | 91.3% | 101% | 99.8% | 82% | 90.5% | 103% | 105% | 111% | 94.1% | 101% | 94.5% | 111% | 110% | 101% | 112% | 105% | 105% | – |
